# Laboratory results as given in ChEMBL document CHEMBL3988442, “University of Dundee, Small-Polar-MMV Screening Library” (2021).
# Among all 48,000 compounds or so, about 13,000 (27%) showed an effect of 50% or more. The list shows a part of the results.
# Tested on: Wolbachia pipientis
# Assay: Anti-Wolbachia Cell-Based Screen
# Format: functional
# Set-up: scale not given: in the data most compounds retested in dose-response had high values
# Conditions: 5 µM
row,SMILES,Percent Effect [%]
1,Cc1ncn(-c2cc(N3CCN(S(C)(=O)=O)CC3)ncn2)c1C,-0.4612
2,O=C(CC1CCCC1)N1CC[C@H]2[C@H]1CCN2c1nncs1.O=C(O)C(F)(F)F,10.49
3,C[C@]1(O)CCN(Cc2nccs2)C[C@@H]1Oc1cccc(F)c1,121.8
4,CNC(=O)[C@@]12CCO[C@@H]1CCN(S(=O)(=O)c1ccc(C)cc1)C2,8.759
5,COCc1nc2cc(NCc3ccc(C)o3)ccc2o1,-0.6949
6,Cn1c(Cn2ccnc2)nnc1C1CCN(C(=O)c2ccccn2)CC1,107.7
7,O=C(Cc1ccc(F)cc1)NS(=O)(=O)c1ccc(F)c(F)c1,-8.123
8,Cc1nnc([C@@]23CCO[C@@H]2CCN(Cc2scnc2C)C3)o1,102.2
9,Cc1ccc2c(c1)C(NC1CCN(C)CC1)CCCO2 (stereo not given),0.3143
10,N#CCCN(CCN1CCOCC1)Cc1ccc(F)c(Br)c1,132.9
11,CN1CC2(CCN(C(=O)c3[nH]cnc3-c3ccccc3)C2)OC1=O (stereo not given),-16.32
12,COc1ccccc1Cc1cc(O)nc(NC(C)CN(C)C)n1 (stereo not given),91.33
13,CCc1cc(O)n2nc(C3CCN(C(=O)c4cccnc4)CC3)cc2n1,97.39
14,CCc1nc(CNCC2CCCN2c2cccnn2)no1 (stereo not given),94.84
15,CN1CCCC1CCn1ccnc1-c1nc(-c2ccccc2)no1 (stereo not given),-1.363
16,CC(=O)N1CCC(c2nc3ccc(C)cn3n2)CC1,109.2
17,CCn1c(C)cc(C(=O)NCc2cccc(NS(C)(=O)=O)c2)c1C,-5.652
18,CCCn1ncc(CN2CCCCC2CCCOC)c1C (stereo not given),-0.2831
19,Cc1cc(S(=O)(=O)N2CCCN3CCCC3C2)ccc1F (stereo not given),-4.296
20,Cc1nn(C)c(C)c1CCn1cncc1-c1ccc2c(c1)CC(C)N2C.Cl (stereo not given),101.8
21,CCCS(=O)(=O)N1C[C@@H]2CN(Cc3ccco3)CCO[C@@H]2C1.O=C(O)C(F)(F)F,4.107
22,Cc1nc(CN2CCC(CNC(=O)CCC3CCCC3)CC2)oc1C,-6.137
23,Cc1nc[nH]c1-c1nccn1CCN(C)S(C)(=O)=O,-5.143
24,O=C(NCCCO)Nc1cccc(C[S+]([O-])c2ccccc2)c1 (stereo not given),2.569
25,CC(NC(=O)c1cc(Br)c2c(c1)OCCO2)C(N)=O (stereo not given),-7.344
26,NC(=O)C(CNC(=O)Cc1ccsc1)Cc1ccc(F)cc1 (stereo not given),90.7
27,CCOCC(=O)N1CC(=O)Nc2cc(Br)ccc21,-5.264

row,SMILES,Percent Effect [%]
1,CCn1cc(CN2CCCC(COc3ccccc3F)C2)cn1 (stereo not given),9.663
2,CCNC(=O)NC(=O)CN1CCOC(c2ccc(Br)cc2)C1 (stereo not given),-12.38
3,Cn1cc(-c2nc3c(cc2C(=O)O)CCN(C(=O)C2CC2)CC3)cn1.O=C(O)C(F)(F)F,-6.455
4,Cc1ccc(C(=O)N2CCn3cc(CN(C)Cc4ccco4)nc3C2)o1.O=C(O)C(F)(F)F,-7.52
5,CN(C)c1ncc(-c2ccc(NC(=O)[C@@H]3CCCCN3)cc2)cn1,109.4
6,Cc1cccc2c1nc(CCO)n2-c1ccc(C(=O)N2CCCC2)o1,4.629
7,CCOCC(O)CN1CCN(C(=O)c2ccc(OC)cc2)CC1 (stereo not given),101.3
8,Cc1ccc(C(=O)Nc2nnc(C(C)C)s2)c(-n2cnnn2)c1C,110.4
9,COC(=O)c1ccc(NC(=O)CNCc2ccco2)cc1,-10.44
10,CN(C)S(=O)(=O)N(Cc1cscn1)c1ccccc1,6.938
11,Cc1nnc(N2C[C@H](C(=O)NCC3CC3)[C@@H]3CCO[C@@H]3C2)s1.O=C(O)C(F)(F)F,0.08379
12,COc1nc2c(cc1C(=O)N1CC[C@H](CO)[C@@H](O)C1)CCC2,9.103
13,O=C1O[C@@H]2CN(Cc3ccncc3)C[C@@H]2N1CCCN1CCOCC1,-10.63
14,CCN1CCc2cc(-c3cncn3CCNC3CCS(=O)(=O)C3)ccc21.Cl (stereo not given),103
15,COc1nc2c(cc1C(=O)NCCCc1nnc(N)s1)CCC2,10.88
16,Cc1ccc2[nH]c(C(=O)NCCCn3ccnn3)c(C)c2c1,-11.21
17,CN(CC(=O)N1CCc2[nH]c3ccc(F)cc3c2C1)CC1OCCO1,90.48
18,CN(Cc1cnn(C)c1)C(=O)NC1CCC(O)CC1 (stereo not given),16.63
19,COCC(=O)N1CCC2(CCC(C(=O)N3CCCC3)O2)CC1 (stereo not given),-11.51
20,CCN(CC)C(=O)CN1CCCC(c2nc(C)c3c(n2)N(C)CCC3)C1 (stereo not given),160
21,Cc1cc(C(=O)N2C[C@@H](CN(C)CCN(C)C)[C@@H](CO)C2)nc(C)n1,-17.75
22,O=C1NCCN1C1CCCN(Cc2coc(-c3cccs3)n2)C1 (stereo not given),113.2
23,CN(C1CCCCC1)S(=O)(=O)N1CCN(Cc2ccon2)CC1,-9.326
24,Cn1cc(C2CCCN2C(=O)c2ccc(OCC3CC3)nc2)cn1 (stereo not given),114.7
25,CCc1ncc2c(n1)CN(C(=O)c1c(C)[nH]c(C(C)=O)c1C)C2,1.251
26,CCc1cnc(N2C[C@H]3CCCC(N(C)Cc4ccccn4)[C@H]3C2)nc1 (stereo not given in full),-24.97
27,CCOCCC(=O)N1Cc2cnc(-c3ccccc3)nc2C1,-9.321

row,SMILES,Percent Effect [%]
1,O=C(CCCn1cnc2ccccc2c1=O)Nc1nc[nH]n1,118.2
2,CC(C)(N)CN1CCC(c2nnc(CN3CCCC3)n2C2CC2)CC1,-7.57
3,CNC(=O)C1CN(C)CCN1c1nc(C)cc(C)n1 (stereo not given),94.41
4,COCc1nc(CNc2cccc(-c3ncon3)c2)cs1,-4.875
5,O=C(O)C(F)(F)F.O=C(O)C(F)(F)F.O=C(c1cnccn1)N1CCCC2(CCN(Cc3cccnc3)C2)C1 (stereo not given),-9.392
6,CC1(C)CN(Cc2c[nH]c(CC3CCCC3)n2)CC[C@]1(C)O,-6.969
7,COc1ccccc1CN(Cc1cccnc1)Cc1nccs1,-55.96
8,O=C(c1cccs1)N1CCCn2c(nc(CN3CCCC3)cc2=O)C1,-6.505
9,CCN(CCC(=O)OC)C(=O)c1cc(F)cc2[nH]cnc12,-3.962
10,O=C(N1CCCCC1)N1CCCC1c1nnc2n1CCNC2 (stereo not given),113
11,Cc1ccc(NC(=O)CNc2cccc3c2CCCC3)c(Br)c1,9.995
12,Cc1noc(C)c1CN1CCn2c(COC(C)C)nnc2C1,-15.51
13,Cc1cc(-c2nnn(CCC(N)=O)n2)ccc1F,-8.55
14,O=S1(=O)NCC2(CCN(c3ncc(F)cn3)CC2)COc2ccccc21,-10.54
15,COCCC1(CNC(=O)NCC2CN(C)CCN2C)CCC1 (stereo not given),-22.96
16,COc1ccc(OC)c(-n2cnnc2CCN)c1,12.28
17,CS(=O)(=O)CCN1CCC2(CCCN(C3CCOCC3)C2=O)C1 (stereo not given),-2.931
18,CCc1nn(C)c(Cl)c1CN1CCN(c2nc(C(N)=O)cs2)CC1,12.42
19,Cn1nc(C(=O)NC2CC2)cc1NC(=O)C1CC1,-11.77
20,O=C(CN1CCOc2ccc(Cl)cc21)NCCCn1cccn1,-8.926
21,CCOCC(O)CN1CCN(C(=O)c2ccsc2)CC1 (stereo not given),-6.282
22,O=C(Cc1ccsc1)N1CCc2ccc(=O)n(CC3CC3)c2CC1,-8.117
23,Cc1cnn(CCNCc2ccccc2C#N)c1,-11.13
24,Cc1nc2ccc(C(=O)N3CCn4c(nnc4C4CC4)C3)cc2nc1C,122.4
25,Cn1ncc2c(N3CCCC(C)(O)C3)nc(C(C)(C)C)nc21 (stereo not given),-0.5703
26,O=C(CNC(=O)C1CC1)NCCOc1cccc(Cl)c1Cl,3.053
27,COCCNC(=O)Nc1cccc(COCCOC(C)C)c1,-33.02

row,SMILES,Percent Effect [%]
1,Cc1ccc(N2C[C@H]3OCC[C@H]3[C@H](C(=O)NC3CCCC3)C2)nn1,11.3
2,CC(C)c1nc(C2CCCN2CC(=O)N2CCc3ccccc32)no1 (stereo not given),8.047
3,CN(C)S(=O)(=O)NCC1OCCc2cn(CC3CCOCC3)nc21 (stereo not given),2.181
4,O=C1CNc2ncnc(Nc3cnn(Cc4ccccc4)c3)c2N1,115.8
5,Cc1noc(C)c1CNC(=O)N1CCC(OCC2CC2)CC1,12.01
6,CC(c1nc(C(C)(C)C)no1)N1CCN(c2ccc(C#N)cn2)CC1 (stereo not given),105.6
7,CCc1c(C)nc2cc(C3CCN(Cc4ccccc4F)C3)nn2c1O (stereo not given),-15.15
8,Cc1nc(CCC(=O)N2Cc3cnc(-c4ccccc4)nc3C2)n[nH]1,-6.082
9,CCCc1nc(C(C)(C)NC(=O)c2ccnn2C)no1,9.786
10,O=C(NC1CC(=O)N(Cc2cccc(F)c2)C1)c1ccncc1 (stereo not given),2.208
11,CCc1noc(CN(CC)C(=O)c2ccc3ncsc3c2)n1,-4.547
12,CC(C)c1nn(C)c(N(C)C)c1CNC1CCC(O)CC1 (stereo not given),13.16
13,CCOc1cc(NC(=O)N2CCC(c3nnc[nH]3)CC2)ccc1C,11.09
14,CCc1n[nH]c(C2CN(C(=O)Cc3ccc(C)nc3)CCO2)n1 (stereo not given),17.82
15,CCN(Cc1nc2c(cnn2C)c(=O)[nH]1)c1ccccc1C,-6.85
16,CCc1n[nH]c(C2CN(C(=O)c3cnc(C)nc3CC)CCO2)n1 (stereo not given),106.1
17,CN(C)C(=O)N1CCN(Cc2ccccc2)[C@@H]2CS(=O)(=O)C[C@@H]21,-15.23
18,O=C1NCC2(CCCN(C(=O)Nc3cccc(-c4cscn4)c3)CC2)O1 (stereo not given),-23.17
19,NC(=O)C1CN(C(=O)Nc2ccccc2Oc2ccccc2Cl)CCO1 (stereo not given),94.62
20,O=C(NC1CC2(CCN(CCO)CC2)Oc2ccccc21)c1csnn1 (stereo not given),-25.87
21,CN1CCCC(Cc2cc(N(C)C)ncn2)C1 (stereo not given),94.81
22,CC(C)c1cc(NC(CCO)c2ccccc2)n2nccc2n1 (stereo not given),9.375
23,Cc1cc(C(=O)N2CC[C@@H]3CO[C@@H](CN4CCCC4)[C@@H]3C2)no1,-4.858
24,CC(O)CN1CC2(CCC1=O)CCN(C(=O)c1cnn(C)c1)CC2 (stereo not given),-4.211
